# From PubChem BioAssay AID1347416 (National Center for Advancing Translational Sciences (NCATS), 2020)
# Out of some 4,100 compounds screened, about 1,600 (39%) were called active. Another 25% or so got no clear call; they are omitted. Some of the results follow. Values without a mark were called inactive. The call rests on the fitted dose curve; in most records, active means well fitted inhibition curve with a large enough effect; inconclusive means small, poorly fitted or top-dose-only effect; inactive means no such curve, though single readings can be large or run the other way.
# Assay: qHTS Validation assay for Inhibitors of Plasmodium falciparum Dd2 growth in vitro; further: nearly all actives have a fitted effect of over 70% in size
# Conditions: P. falciparum Dd2 in RBCs, SYBR Green growth, 72 h; series mostly up to 28.7 µM; activity change, negative = inhibition: at the top concentration
# Outline: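 P. falciparum Dd2-infected red blood cells (2.5% hematocrit, 0.3% parasitemia) grown 72 h at 37 °C under 5% O2 with compounds in a titration, 29 uM to 0.5 nM final. Growth read as SYBR Green-1 fluorescence after ~16 h lysis; artesunate 300 nM as positive control.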
# On the % scale 0 is the no-effect control and ±100 the full control effect; potency means the concentration at half of the fitted maximal effect.
SMILES,"activity change, negative = inhibition",Potency
CCC(=O)N(C1CCOCC1)C1CCN(Cc2cccc(Cl)c2)CC1,9.38%,–
CCOc1ccc(-c2cn3c(n2)sc2cc(C(=O)NC(C)C45CC6CC(CC(C6)C4)C5)ccc23)cc1 (stereo not given),–,5.96 µM (active)
Cc1noc(C)c1NC(=O)N1CCC(c2n[nH]c(=O)n2-c2ccccc2)CC1,21.1%,–
CCCCCCSc1ccc([C@H]2N[C@@](Cc3ccccc3)(C(=O)OC)[C@H]3C(=O)N(C)C(=O)[C@@H]23)cc1,–,4.73 µM (active)
O=c1c([N+](=O)[O-])cccn1Cc1ccc(F)cc1Cl,–,4.73 µM (active)
COc1cc(O)c(C(CCN2CCCCC2)c2ccc3c(c2)OCO3)c(OC)c1 (stereo not given),–,1.33 µM (active)
COCCN1C(=O)c2ccccc2C(C(=O)Nc2nc3ccccc3[nH]2)C12CCCCC2 (stereo not given),–,4.73 µM (active)
Fc1ccc(F)c(Nc2c3c(nc4ccc(Cl)cc24)CCC3)c1,-26.2%,–
COc1cc2nc(NCc3ccccc3Cl)n3nc(-c4cccnc4)nc3c2cc1OC,–,2.11 µM (active)
Cc1cc(C(C)c2ccccc2)c(O)c(CN2CCOCC2)c1C (stereo not given),–,2.99 µM (active)
Cc1ccc(NC2=C(c3ccc(C(F)(F)F)cc3)C(=O)c3ccccc32)cc1C,–,2.11 µM (active)
CN(C1CCCCC1)S(=O)(=O)c1ccc2c(c1)c(=O)c(C(=O)N1CCN(c3ccccc3F)CC1)cn2C,69%,–
Cc1cccc(NC2=C/C(=N/S(=O)(=O)c3cccs3)c3ccccc3C2=O)c1,–,0.168 µM (active)
CCN(CC)S(=O)(=O)c1ccc(NC(=O)CCc2c(C)nc3cc(-c4ccc(Cl)cc4)nn3c2C)cc1,–,4.73 µM (active)
CC(C)(C)c1ccc(C(=O)N2CCN(C(=O)c3nnn4c3COC(c3ccccc3)C4)CC2)cc1 (stereo not given),–,10.6 µM (active)
O=C(Nc1ccc(Nc2ccncc2)cc1)c1ccc(Nc2ccnc3ccc([N+](=O)[O-])cc23)cc1,–,0.75 µM (active)
O=S(=O)(c1ccccc1)N1CCCC(Cc2noc(-c3ccncc3)n2)C1 (stereo not given),39.4%,–
COc1ccc(C(=O)N2CCc3ccc(C(=O)NCc4ccccn4)cc32)cc1,-8.95%,–
O=C(CSc1nnc(Cc2cccs2)n1-c1ccc(Cl)cc1)NCc1ccc2c(c1)OCO2,12.4%,–
CN(C)c1ncc([N+](=O)[O-])cc1C(F)(F)F,19.7%,–
CN1C[C@@H](NC(=O)COc2ccccc2)C[C@H]1c1nc(-c2ccc3c(c2)OCO3)no1,21.1% [at 43.1 µM],–
O=C(COc1ccc(Cl)cc1)N1C[C@@H](CO)[C@H](c2ccccn2)C1,7.42%,–
Cn1c(=O)[nH]c2nnc(-c3ccc(Cl)c(Cl)c3)nc2c1=O,–,8.41 µM (active)

SMILES,"activity change, negative = inhibition",Potency
CCCCn1c(N)c(N(CC(C)C)C(=O)c2cc(-c3ccc(OC)c(OC)c3)nc3ccccc23)c(=O)[nH]c1=O,–,11.9 µM (active)
CC1(C)C(=O)N(CC2CCOCC2)[C@H]2CN(CCCc3ccccc3)C[C@@H]2[S+]1(=O)[O-],0% [at 43.1 µM],–
Cc1ccc(Nc2cc(=O)oc3ccccc23)c(C)c1,-20.1%,–
COc1cccc(C2C3=C(N=c4s/c(=C\c5ccccc5O)c(=O)n42)c2ccccc2CC3)c1OC (stereo not given),–,2.99 µM (active)
CC1(c2ccccc2)N(Cc2cccnc2)C(=O)OC12CCN(Cc1ccccc1)CC2 (stereo not given),–,17.2 µM (active)
O=C(NCc1cccs1)c1ccc(CN2C(=O)NC3(CCS(=O)(=O)CC3)C2=O)cc1,-5.88%,–
COc1cccc(N2CCN(c3nc(C(=O)NCc4cccc(C)c4)cs3)CC2)c1,16.3%,–
Cc1ccc(NC(=O)Cn2ccnc2)cc1C,49.5%,–
Cc1ccncc1C(=O)N1CCCC(c2nnnn2C)C1 (stereo not given),-2.38%,–
CCOC(=O)C1=C(C)N=c2s/c(=C\c3ccc(OCC(=O)O)cc3)c(=O)n2C1c1ccccc1OC (stereo not given),-9.3%,–
Cc1cnc(CC2CCN(S(=O)(=O)c3ccccc3)CC2)n1Cc1ccccc1,–,5.31 µM (active)
O=c1[nH]c(C2CCN(S(=O)(=O)c3ccc4c(c3)OCCO4)CC2)nc2c1nnn2Cc1ccc(F)cc1,–,8.41 µM (active)
CC1(c2ccccc2)N(Cc2ccccc2F)C(=O)OC12CCN(Cc1cccc(O)c1)CC2 (stereo not given),–,6.68 µM (active)
CCc1ccc(S(=O)(=O)N2CCC(n3cnnc3CC)CC2)cc1,-9.08%,–
O=C(Nc1ccc([C@@H](O)[C@H]2COCC(=O)N2Cc2ccc(F)cc2)cc1)c1ccc2c(c1)OCO2,-12.2%,–
CC1(Cc2ccc3c(c2)OCO3)CCCN(C(=O)c2ccccc2-n2cncn2)C1 (stereo not given),-5.72%,–
Oc1ccc(Cl)cc1CNCc1ccc(C(F)(F)F)cc1,–,4.22 µM (active)
COc1cc(O)c(C(CCN2CCCC(C)C2)c2ccc3c(c2)OCO3)c(OC)c1 (stereo not given),–,0.531 µM (active)
Cc1cccc(C)c1-c1nc(C(=O)NCc2ccc(F)cc2)n2ccccc12,-24.8%,–
CC(C)c1noc(-c2cccn3c(CNC(=O)c4nccc5ccccc45)nnc23)n1,0%,–
Cc1ccc(CNC(=O)CCc2c(C)nc3nc(C)nn3c2C)cc1,11.6%,–
COC(=O)c1c(-c2c(Cl)cccc2Cl)noc1NC(=O)NN1CCCCC1,–,2.37 µM (active)
